According to PubChem BioAssay AID1159580 (chemical genetic matrix, 2015):
The whole screen tested about 5,500 compounds, of which about 2,000 (36%) were called active. Not shown: some 18% with an inconclusive outcome. Rule as the data show it: active = normalized growth mostly below about 0.91 (no sharp cut-off); inconclusive = no clear call, values can overlap the other calls; inactive = mostly above about 0.92. This is one part of the list.

Assay: chemical genetic growth profiling, strain panel (AID 1159580);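 also: tested at 20 µM; growth read once vehicle control cultures reached saturation at 30 °C; 1 = growth at the plate median or of vehicle wells; lower values mean less growth of the strain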
Conditions: S. cerevisiae deletion strains, growth OD
[1] = locus YHR030C, strain SLT2, stronger effect = lower value
[2] = locus YHR079C, strain IRE1, stronger effect = lower value
[3] = locus YJL095W, strain BCK1, stronger effect = lower value
[4] = locus YJR066W, strain TOR1, stronger effect = lower value
[5] = locus YLR113W, strain HOG1, stronger effect = lower value
[6] = locus YNL183C, strain NPR1, stronger effect = lower value
[7] = locus YOR231W, strain MKK1, stronger effect = lower value
[8] = locus YPL256C, strain CLN2, stronger effect = lower value

Measured: normalized growth

Cc1cccc(C#Cc2ccccc2)n1
inactive: locus YAL040C, strain CLN3, stronger effect = lower value 0.997 | locus YCL061C, strain MRC1 (second series), stronger effect = lower value 0.968 | locus YDR363W, strain ESC2, stronger effect = lower value 1.05 | locus YER002W, strain NOP16, stronger effect = lower value 0.986 | locus YGR078C, strain PAC10, stronger effect = lower value 0.978 | locus YMR263W, strain SAP30, stronger effect = lower value 0.993 | locus YMR307W, strain GAS1, stronger effect = lower value 0.919 | locus YNL128W, strain TEP1, stronger effect = lower value 0.992 | locus YNL175C, strain NOP13, stronger effect = lower value 0.977 | locus YNL197C, strain WHI3, stronger effect = lower value 1 | locus YNL224C, strain SQS1, stronger effect = lower value 1 | locus YNL322C, strain KRE1, stronger effect = lower value 0.976 | locus YOR083W, strain WHI5 (second series), stronger effect = lower value 0.918

CC(C)(CO)C(O)C(=O)NCCCO (stereo unspecified)
inactive: locus YAL021C, strain ccr4, stronger effect = lower value 1 | locus YAL026C, strain drs2, stronger effect = lower value 1.02 | locus YAL030W, strain snc1, stronger effect = lower value 1.02 | locus YBL061C, strain skt5, stronger effect = lower value 1.02 | locus YBR009C, strain hhf1, stronger effect = lower value 1.03 | locus YBR023C, strain chs3, stronger effect = lower value 1.03 | locus YBR171W, strain sec66, stronger effect = lower value 1.03 | locus YBR231C, strain swc5, stronger effect = lower value 1.02 | locus YBR279W, strain paf1, stronger effect = lower value 1.01 | locus YCL011C, strain gbp2, stronger effect = lower value 1.02 | locus YCL016C, strain dcc1, stronger effect = lower value 1.02 | locus YCL061C, strain MRC1, stronger effect = lower value 1.01 | locus YCL069W, strain vba3, stronger effect = lower value 1.01 | locus YCR088W, strain abp1, stronger effect = lower value 1.01 | locus YDL005C, strain med2, stronger effect = lower value 1.01 | locus YDL040C, strain nat1, stronger effect = lower value 1.01 | locus YDR001C, strain nth1, stronger effect = lower value 1.02 | locus YDR069C, strain doa4, stronger effect = lower value 1.02 | locus YDR137W, strain rgp1, stronger effect = lower value 1.03 | locus YDR159W, strain sac3, stronger effect = lower value 1.03 | locus YDR195W, strain ref2 1.01 | locus YDR297W, strain sur2, stronger effect = lower value 1.01 | locus YDR334W, strain swr1, stronger effect = lower value 1.01 | locus YDR335W, strain msn5, stronger effect = lower value 1.01 | locus YDR392W, strain spt3, stronger effect = lower value 1.02 | locus YEL003W, strain gim4, stronger effect = lower value 1.02 | locus YEL037C, strain rad23, stronger effect = lower value 1.01 | locus YEL061C, strain CIN8 (second series), stronger effect = lower value 1.02 | locus YER015W, strain faa2, stronger effect = lower value 1.01 | locus YER016W, strain bim1, stronger effect = lower value 1.02 | locus YER111C, strain swi4, stronger effect = lower value 1.01 | locus YER155C, strain BEM2 (second series), stronger effect = lower value 1.04 | locus YFR010W, strain ubp6, stronger effect = lower value 1.01 | locus YGL167C, strain pmr1, stronger effect = lower value 1.03 | locus YGL173C, strain kem1, stronger effect = lower value 1.02 | locus YGL227W, strain vid30, stronger effect = lower value 1.02 | locus YGL240W, strain doc1, stronger effect = lower value 1.02 | locus YGL253W, strain hxk2, stronger effect = lower value 1.02 | locus YHR013C, strain ard1, stronger effect = lower value 1.03 | locus YHR027C, strain rpn1, stronger effect = lower value 1.02 | [1] 1.02 | [2] 1.01 | locus YHR142W, strain chs7, stronger effect = lower value 1.01 | locus YJL092W, strain hpr5, stronger effect = lower value 1.01 | locus YJL095W, strain BCK1 (second series), stronger effect = lower value 1.01 | [3] 0.995 | locus YJL115W, strain asf1, stronger effect = lower value 1.02 | locus YJL129C, strain trk1, stronger effect = lower value 1.02 | locus YJL154C, strain vps35, stronger effect = lower value 1.01 | locus YJL164C, strain tpk1, stronger effect = lower value 1.02 | locus YJL166W, strain qcr8, stronger effect = lower value 1.02 | locus YJL187C, strain SWE1, stronger effect = lower value 1.01 | [4] 0.964 | locus YKL160W, strain elf1, stronger effect = lower value 1.01 | locus YKR026C, strain gcn3, stronger effect = lower value 0.994 | locus YKR091W, strain srl3, stronger effect = lower value 1.01 | locus YLL001W, strain dnm1, stronger effect = lower value 1.02 | locus YLL026W, stronger effect = lower value 1.02 | locus YLL041C, strain sdh2, stronger effect = lower value 1.02 | locus YLR027C, strain aat2, stronger effect = lower value 1.02 | [5] 0.985 | locus YLR221C, strain rsa3, stronger effect = lower value 1.01 | locus YLR258W, strain gsy2, stronger effect = lower value 1.02 | locus YLR262C, strain YPT6 (second series), stronger effect = lower value 1.02 | locus YLR320W, strain mms22, stronger effect = lower value 1.02 | locus YLR342W, strain FKS1, stronger effect = lower value 1.01 | locus YLR357W, strain rsc2, stronger effect = lower value 1.04 | locus YLR370C, strain arc18, stronger effect = lower value 1.02 | locus YLR384C, strain iki3, stronger effect = lower value 1.02 | locus YML120C, strain ndi1, stronger effect = lower value 1.01 | locus YMR058W, strain fet3, stronger effect = lower value 1.01 | locus YMR125W, strain sto1, stronger effect = lower value 1.03 | locus YMR129W, stronger effect = lower value 1.01 | locus YMR205C, strain PFK2, stronger effect = lower value 1.03 | locus YMR231W, strain pep5, stronger effect = lower value 1.01 | locus YNL071W, strain lat1, stronger effect = lower value 1.02 | [6] 0.954 | locus YNL209W, strain ssb2, stronger effect = lower value 1.01 | locus YNL248C, strain rpa49, stronger effect = lower value 0.992 | locus YNL322C, strain KRE1 (second series), stronger effect = lower value 1.01 | locus YNR049C, strain mso1, stronger effect = lower value 1.01 | locus YOR001W, strain rrp6, stronger effect = lower value 1 | locus YOR070C, strain gyp1, stronger effect = lower value 1.01 | locus YOR080W, strain dia2, stronger effect = lower value 1.02 | locus YOR083W, strain WHI5, stronger effect = lower value 1 | locus YOR106W, strain vam3, stronger effect = lower value 1 | [7] 1.01 | locus YOR265W, strain rbl2, stronger effect = lower value 1.01 | locus YOR270C, strain vph1, stronger effect = lower value 1.03 | locus YOR290C, strain snf2, stronger effect = lower value 1.03 | locus YPL051W, strain arl3, stronger effect = lower value 1.03 | locus YPL078C, strain atp4, stronger effect = lower value 1.01 | locus YPL106C, strain sse1, stronger effect = lower value 1 | locus YPL240C, strain hsp82, stronger effect = lower value 1.01 | [8] 0.994

C=C1CC[C@H](O)C/C1=C/C=C1\CCCC2(C)C1CCC2C(C)CCCC(C)C (stereo partly specified)
inactive: [1] 0.874 | [2] 0.925 | [3] 0.893 | [4] 0.943 | [6] 0.915 | [7] 0.896 | [8] 0.846
active: [5] 0.843
